Screening data deposited in PubChem by National Center for Advancing Translational Sciences (NCATS).
The list is not random: actives were taken first. Their share in the collection is about 19%.
TDP1 cell CPT: qHTS for Inhibitors of human tyrosyl-DNA phosphodiesterase 1 (TDP1): qHTS in cells in presence of CPT | chicken DT40 Tdp1-/-;hTDP1 cells + 20 nM CPT, ATP luminescence, 48 h | actives 12% (n = 420,000) | AID 686979, 2013 | Potency, µM (highest dose often 46.2 µM), inactives show top-dose activity change, negative = growth inhibition, actives largely listed as inhibitors; further: potency means the concentration at half of the fitted maximal effect; nearly all actives have a fitted effect of over 55% in size
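Chicken DT40 Tdp1-/- cells stably complemented with human TDP1 were seeded at 400 cells/well in medium containing 20 nM camptothecin, exposed to pin-transferred compounds, and grown at 37 °C for at least 48 hr. Viability was read as ATP luminescence.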
DT40 TDP1 no CPT: qHTS for Inhibitors of human tyrosyl-DNA phosphodiesterase 1 (TDP1): qHTS in cells in absence of CPT | DT40 Tdp1-/- hTDP1 cells, no CPT, ATP luminescence, 48 h | Potency, µM (titrated, usually from 46.2 µM), without a hit: top-dose activity change, negative = growth inhibition, hits mostly inhibitors | actives 15% (n = 420,000); further: potency means the concentration at half of the fitted maximal effect; nearly all actives have a fitted effect of over 55% in size
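Readout: luminescence from CellTiter-Glo after 30 min in the dark at RT. Cells: DT40 Tdp1-/- with stable hTDP1, 400/well. Exposure: compounds alone, ≥48 hr, 37 °C.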
IL-1B inflam inh: qHTS for Inhibitors of Inflammasome Signaling: IL-1-beta AlphaLISA Primary Screen | activity change, % at 57.5 µM | THP-1 LPS/ATP IL-1B secretion, AlphaLISA, 16 h; stronger effect = lower value | actives 4.7% (n = 360,000); in the data active means activity change below about -50%; inconclusive means mostly about -30% to -49%
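Secreted IL-1B measured by AlphaLISA bead assay after 16 h compound exposure of THP-1 cells; compounds (final up to 57.5 uM) added 1 h before LPS (250 ng/mL) and ATP (1.25 mM) stimulation; lower signal means less secretion.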
HT1080 IDH1KD tx: qHTS for induction of synthetic lethality in tumor cells producing 2HG: qHTS for the HT-1080-IDH1KD cell line; HT-1080 IDH1 knockdown viability, ATP luminescence, 48 h; Potency, µM (titrated, usually from 46.1 µM), for the others: at the top dose activity, negative = toxicity, usual class: cytotoxic; actives 2% (n = 360,000); AID 686971, 2013;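 further: potency means the concentration at half of the fitted maximal effect; 0% = DMSO wells and -100% = cell-free medium wells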
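CellTiter-Glo luminescence after 48 h compound exposure at 37 degrees C of IDH1-knockdown HT-1080 cells in 5% FBS RPMI. %Activity scaled between DMSO wells and cell-free media wells, with curves fitted and assigned curve classes.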
ELG1 DNA repair: qHTS screen for small molecules that inhibit ELG1-dependent DNA repair in human embryonic kidney (HEK293T) cells expressing luciferase-tagged ELG1; HEK293T ELG1-luciferase reporter, luminescence, 16 h; DNA damage induced by 5-fluorouridine; actives 2.3% (n = 330,000); Potency, µM (doses to about 46.1 µM), for inactives: top-dose activity change, negative = inhibition, actives largely listed as inhibitors; AID 504467, 2011; further: potency means the concentration at half of the fitted maximal effect; nearly all actives have a fitted effect of over 55% in size
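HEK293T cells expressing luciferase-tagged ELG1 (2,000/well) received 5-Fluorouridine plus compound or DMSO for 16 hr at 37 °C. Luciferase was read by ONE-Glo luminescence after 30 min at room temperature.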
HT1080NT lethal: qHTS for induction of synthetic lethality in tumor cells producing 2HG: qHTS for the HT-1080-NT fibrosarcoma cell line | HT-1080-NT fibrosarcoma viability, CellTiter-Glo ATP luminescence, 48 h | Potency, µM (highest dose often 46.1 µM), inactives show at the top dose activity, negative = less viability, hits mostly cytotoxic | actives 1.6% (n = 360,000);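 further: NT is the 2HG producing partner of a matched IDH1 knockdown line; potency means the concentration at half of the fitted maximal effect; 0% = DMSO-treated cells and -100% = media-only wells without cells; nearly all actives have a fitted effect of over 55% in size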
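HT-1080-NT; 750 cells/well; 5% FBS RPMI; 48 h compound, 37 degrees C; CellTiter-Glo luminescence; curve fitting and curve-class assignment.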
An asterisk follows results filed as active; ? = inconclusive; · = no result shown. Unless noted, the call rests on the fitted dose curve; in most records, active means well fitted curve in the direction sought with a large enough effect; inconclusive means small, poorly fitted or top-dose-only effect, or another doubt; inactive means no such curve, though single readings can be large; an effect the other way counts as inactive or inconclusive. Unless noted, on the % scale 0 is the no-effect control and ±100 the full control effect.

SMILES	TDP1 cell CPT	DT40 TDP1 no CPT	IL-1B inflam inh	HT1080 IDH1KD tx	ELG1 DNA repair	HT1080NT lethal
Cc1cccc(C)c1NS(=O)(=O)c1ccc2c(c1)[C@H]1C=CC[C@H]1[C@@H](c1ccc(Cl)cc1)N2	16µM*	13µM*	·	·	·	·
O=c1c2cc(Br)ccc2nc(-c2ccc([N+](=O)[O-])cc2)n1O	?	-109%	35	-14%	?	-15%
N=c1c2c(-c3ccccc3)c(-c3ccccc3)n(Cc3ccco3)c2ncn1Cc1ccco1	9.2µM*	6.5µM*	-6	21µM*	-4%	16µM*
O=c1cc(N2CCc3ccccc3C2)[nH]c(=O)n1C1CCCCC1	1.8µM*	?	-23	5%	10%	11%
O=C(COC(=O)c1ccc(O)cc1O)Nc1ccc2ccccc2c1	15µM*	13µM*	23	-2%	?	-14%
COc1ccc(NC(=O)CNC(=O)Cc2cccc3ccccc23)c(OC)c1	6%	-14%	9	?	1%	20%
COc1ccc2c(c1)c(CC(=O)OCC(=O)N(C)C)c(C)n2C(=O)c1ccc(Cl)cc1	7%	-14%	16	-21%	-15%	-25%
O=S1(=O)CC(N2CCN(CCO)CC2)CN1Cc1cn(Cc2ccccc2C(F)(F)F)nn1 (stereo not given)	9%	21%	4	12%	·	14%
N#Cc1ccc(-c2nc3ccc(Br)cc3c(=O)n2O)cc1	?	?	11	10%	9.2µM*	1%
O=C(Nc1ccc(F)cc1)c1cccc(N2C(=O)C3C4CCC(C4)C3C2=O)c1 (stereo not given)	?	23µM*	0	-1%	?	3%
Cc1ccc(/C=C/S(=O)(=O)NCc2ccc(F)cc2)cc1	6%	-24%	-2	7%	-12%	1%
COc1ccccc1-c1c(C(F)(F)F)oc2cc(OS(C)(=O)=O)ccc2c1=O	?	?	-5	-11%	?	0%
Cc1cc(C(=O)c2cnc(/N=C/N(C)C)s2)c(F)cc1Cl	-17%	?	1	-23%	0%	-18%
COc1ccc(C(=O)Nc2ccccc2C(=O)NC(Cc2ccc(O)cc2)C(=O)NNC(=O)c2ccc(C)cc2)cc1 (stereo not given)	4%	4%	-24	?	8.2µM*	-25%
O=C(NC1CCCCC1)c1ccc(-c2cn[nH]c2)c2ccoc12	23µM*	16µM*	-10	-17%	·	-24%
O=C(Nc1nnc(CCS(=O)(=O)c2ccc3ccccc3c2)s1)c1ccc([N+](=O)[O-])cc1	-21%	?	7	10%	11%	12%
O=C(CCN1CCCCC1)c1ccc2c(c1)OCCO2	21µM*	16µM*	-86*	5.6µM*	10%	?
CC(=O)NC(C)(c1ccccc1)c1nc(-c2cccc3cccnc23)cs1 (stereo not given)	21µM*	15µM*	0	16%	·	1%
COc1ccc(Cc2nc3ccc(C(=O)NC(C)Cc4ncccc4C)cc3o2)cc1OC (stereo not given)	18µM*	?	-8	1%	?	2%
Cc1ccc2c(CNCc3ccc(C)o3)c(C(=O)O)n(Cc3ccc(F)cc3)c2c1	?	16µM*	·	·	·	·
Cn1c(NCc2ccccc2F)nc2cc(-c3ccccc3)sc2c1=O	18µM*	21µM*	-17	-21%	·	?
Cc1ccc(N2CCN(C(=O)C(=O)c3cccc([N+](=O)[O-])c3)CC2)cc1	?	?	-3	10%	·	20%
Cc1nnc(NC(=O)C2CCN(S(=O)(=O)c3ccc(F)c(F)c3)CC2)o1	9%	2%	17	6%	10%	2%
COc1ccc(C2C(C(=O)Nc3ccccc3)=C(C)Nc3nc(-c4ccccc4)nn32)cc1OC (stereo not given)	-29%	-19%	·	·	·	·
O=C(Nc1ccc(Cl)cc1)Nc1nnc(CSCc2ccc(Cl)cc2)s1	2.6µM*	4.1µM*	-61*	-11%	?	0%
SMILES	TDP1 cell CPT	DT40 TDP1 no CPT	IL-1B inflam inh	HT1080 IDH1KD tx	ELG1 DNA repair	HT1080NT lethal
CC1=NNC(=O)/C1=C\c1cn(-c2ccccc2)nc1-c1ccc(F)cc1	3.7µM*	1.5µM*	-100*	5.8µM*	?	10µM*
CCn1c(C)nc2cc(N)ccc21	4%	-1%	10	0%	?	-1%
CC(C)NC(=O)/C(C#N)=C/c1ccc(N(C)C)o1	10%	-18%	-6	26%	?	25%
COc1ccc(S(=O)(=O)Nc2cccc(-c3ccc4nncn4n3)c2)cc1F	2.3µM*	2.3µM*	73	2.3µM*	-7%	4.6µM*
NCCCN(Cc1ccc(Cl)cc1)c1ccc(Br)cn1	10µM*	7.9µM*	·	11µM*	·	?
Cc1ccc(C2=NOC(=O)/C2=C\c2ccc(C)o2)cc1	13µM*	23µM*	-2	-1%	?	13%
COc1ccc(-c2ccc(-c3cc(=O)oc4cc(OC)c(OC)c(OC)c34)cc2)cc1OC	18µM*	15µM*	17	-12%	10µM*	-4%
